Inhibition data for 15 compounds are collected here from PubChem BioAssay AID686964 (The Scripps Research Institute Molecular Screening Center, 2013).

Among all 370,000 compounds or so, about 1,100 (0.3%) were called active. This excerpt belongs to a sample that is enriched for actives. A number with no mark means an inactive call. Rule as the data show it: active = inhibition above about 13%; inactive = the rest.

Methyl-CpG-binding domain protein 2 (Homo sapiens), sequence (Q9UBB5 whole entry, looked up, the tested form may be a part): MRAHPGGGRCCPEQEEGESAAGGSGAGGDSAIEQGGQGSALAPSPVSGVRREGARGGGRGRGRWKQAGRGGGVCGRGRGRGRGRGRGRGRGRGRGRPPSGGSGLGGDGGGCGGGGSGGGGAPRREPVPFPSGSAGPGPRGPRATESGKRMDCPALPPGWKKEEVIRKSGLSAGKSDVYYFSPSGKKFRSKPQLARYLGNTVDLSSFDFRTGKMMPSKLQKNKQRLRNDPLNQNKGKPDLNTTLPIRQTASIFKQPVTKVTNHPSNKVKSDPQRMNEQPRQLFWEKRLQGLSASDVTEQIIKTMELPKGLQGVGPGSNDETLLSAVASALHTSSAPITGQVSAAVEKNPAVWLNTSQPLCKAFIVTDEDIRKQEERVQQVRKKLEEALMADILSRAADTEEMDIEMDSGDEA

This experiment addresses Methyl-CpG-binding domain protein 2 (Homo sapiens) (UniProt Q9UBB5). The experiment is described as follows: MBD2-DBD methyl-oligonucleotide interaction blockers – biochemical, TR-FRET, DNA-binding domain, human, primary screen (AID 686964). As to conditions: MBD2 binding to methylated oligonucleotide, at 4.4 µM, hits give high values. For orientation: Time-resolved FRET reads energy transfer from a long-lived donor to a nearby acceptor.
Usually inhibition stands for the drop in the measured response relative to a control, in per cent. Take `COc1ccc(N2C(=O)/C(=C/c3ccco3)C(=O)NC2=S)cc1`: the inhibition is 32% (active).
The same measure for `CN(C)C(=O)Oc1cc(=O)n2c3c(cccc13)CCC2`: -1%; for `Cc1ccccc1CCC[C@@H](CC1CCCCC1)CN(C)C(=O)Oc1ccccc1`: -0.69%; for `CC(C)(C)[C@]1(O)C[C@@H]2OC(=O)C[C@@]23C(=O)O[C@@H]2OC(=O)[C@H](O)[C@]213`: -1.05%.
Consider `COP(=O)(Sc1ccccc1)C(Cc1ccccc1)NC(=O)OCc1ccccc1` (stereo not given), for which the inhibition was 1.01%.
The same measure for `Cc1cc(/C=C2/C(=O)NC(=O)N(Cc3ccco3)C2=O)c(C)n1-c1ccc(C(=O)O)cc1`: 23.8% (active).
The figure for `O=C1NC(=O)N(Cc2ccco2)C(=O)/C1=C\c1ccc(-c2ccc(F)cc2)o1` is 31.9% (active); for `CSc1ccc(C(=O)C2CCCN(Cc3ccn[nH]3)C2)cc1` (stereo not given) it is -7.23%.
The figure for `Cc1ccnc(-n2c(C)cc(/C=C3\C(=O)NC(=S)N(C)C3=O)c2C)c1` is -7.85%.
Consider `O=C(O)C1CSC(c2cccnc2)N1` (stereo not given), for which the inhibition was -2.74%.
The same measure for `CC(C)c1ccc(-n2c(O)c(/C=N/N3CCOCC3)c(=O)[nH]c2=S)cc1`: -0.85%; for `O=C(O)CCn1cc(C=C2C(=O)NC(=S)NC2=O)c(-c2cccc(Br)c2)n1`: 2.88%.
Consider `COC(=O)C1=C(c2ccccc2OCc2ccccc2)C[C@@H]2CC[C@H]1N2C(=O)NCc1ccc(OC)cc1`, for which the inhibition was -6.77%.
`COc1cc2nc(N3CCN(C(=O)[C@@H]4CCCO4)CC3)nc(N)c2cc1OC`: the inhibition is 2.48%.
The same measure for `CO[C@H]([C@H](C)/C=C/N(C)C=O)[C@@H](C)C(=O)CC[C@H](C)[C@H](O)[C@H](C)[C@H]1OC(=O)/C=C/C(C)=C/[C@H](O)[C@H](OC)C[C@@H]2C=CC[C@@H](C[C@H](OC)[C@@]3(CO3)[C@@H](OC)C[C@@H](OC)[C@@H]1C)O2`: 3.68%.
